Test results as given in PubChem BioAssay.
Active and inactive are the calls of the source.

Assay: probe aCHRDL2 binding to arrayed compounds – biochemical, biotinylated probe, 635/667 nm fluorescence, primary screen (AID 1100)
Conditions: small-molecule microarray, higher = more signal

SMILES	composite z-score
O=C1O[C@@H](c2ccccc2)[C@@H](c2ccccc2)N2[C@@H](c3ccccc3OCCO)[C@]3(C(=O)Nc4ccccc43)[C@@H](C(=O)Nc3nc4ccccc4s3)[C@H]12	0.0859
O=C1NC(=O)C2C1C=CC(C(O)c1cc(C(F)(F)F)cc(C(F)(F)F)c1)N2Nc1ccccn1 (stereo unspecified)	-0.387
O=C(N1CCCCC1)[C@]1(Cc2ccccc2)N=C(c2ccc(OCCCO)cc2)O[C@@H]1c1ccccc1	1.08
CC(C)c1ccc(NN2C(C(O)c3ccc(B(O)O)cc3)C=CC3C(=O)N(c4ccccc4)C(=O)C32)cc1 (stereo unspecified)	1.05
NC(=O)NCC#Cc1ccc2c(c1)[C@]1(C(=O)N2)[C@H](c2ccc(O)cc2)N2[C@H](c3ccccc3)[C@H](c3ccccc3)OC(=O)[C@H]2[C@@H]1C(=O)O	0.617
Cc1ccccc1C(O)C1C=CC2C(=O)N(c3ccccc3)C(=O)C2N1Nc1ccc(C(C)C)cc1 (stereo unspecified)	0.857
COc1ccc(CCNC(=O)[C@@H]2c3ccccc3C(=O)N(Cc3ccccc3Cl)[C@H]2c2ccc(CO)cc2)cc1	0.602
O=C(NC1CC1)[C@@H]1c2ccccc2C(=O)N(Cc2ccccc2Cl)[C@H]1c1ccc(CO)cc1	1.02
Cc1nc2cc(Br)ccc2c(=O)o1	-0.267
CCN(CC)c1ccc(N2CC=CC34O[C@@H]5C=CCCOC(=O)C5[C@H]3C(=O)N(CCCCCCO)[C@@H]4C2=O)cc1 (stereo partly specified)	0.414

Assay: change in splice reporter luminescence, either direction, cell-based, HEK293, spliceosome inhibition project, primary screen (AID 1101);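 further: HEK293 cells carrying a splicing-competent luciferase reporter gene; test concentration not given here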
Conditions: HEK293 splicing luciferase reporter, 24 h, higher = more signal, called active from +8 up or from −8 down

SMILES	z-score
CC(CO)N1C(=O)[C@@H]2C3C(=O)OCCC/C=C\[C@H]3OC23C=CCN(C(C)(C)C)C(=O)[C@@H]13 (stereo partly specified)	0.742 (inactive)
CN1C(=O)C2C=CC(C(O)c3ccccc3)N(N(c3ccccc3)c3ccccc3)C2C1=O (stereo unspecified)	0.597 (inactive)
C=CCOC(=O)[C@H]1[C@@H]2C(=O)O[C@@H](c3ccccc3)[C@@H](c3ccccc3)N2[C@@H](c2ccc(OCCOC(=O)[C@@H]3C[C@@H]4C(=O)N[C@@H](CCCCNC(C)=O)C(=O)N4[C@@H]3c3ccc(O)cc3)cc2)[C@]12C(=O)Nc1ccccc12	-0.0104 (inactive)
C[C@H]1C2[C@H](Cc3ccccc3)NC(=O)[C@]23C(=O)N[C@H](Cc2ccccc2)C(=O)N2CCC[C@H]2C(=O)NC/C=C\C/C=C/C3[C@@H]2O[C@]12C (stereo partly specified)	-0.925 (inactive)
CC(C)C(O)C1C=CC2C(=O)NC(=O)C2N1Nc1ccc(Cl)cc1Cl (stereo unspecified)	1.54 (inactive)
COC(=O)C(CC#Cc1ccc2c(c1)[C@]1(C(=O)N2)[C@H](C(=O)Nc2nc3ccccc3s2)[C@H]2C(=O)O[C@H](c3ccccc3)[C@H](c3ccccc3)N2[C@@H]1c1ccc(O)cc1)C(=O)OC	-0.204 (inactive)
CC(C)C(O)C1C=CC2C(=O)N(c3ccccc3)C(=O)C2N1Nc1ccc([N+](=O)[O-])cc1 (stereo unspecified)	0.735 (inactive)
CC(C)C[C@@H]1NC(=O)[C@@H]2C[C@H](C(=O)NCc3ccc(F)cc3)[C@H](c3cccc(OCCO)c3)N2C1=O	-0.177 (inactive)
CCCC[C@H]1OB(O)C[C@H]2C1=C(COC)C[C@H]1C(=O)N(C)C(=O)[C@H]12	0.377 (inactive)
COCCOC(=O)N1C(=O)[C@@]2(c3cc(C#Cc4ccc(OC)cc4)ccc31)[C@H](c1ccccc1OCCO)N1[C@H](c3ccccc3)[C@H](c3ccccc3)OC(=O)[C@H]1[C@@H]2C(=O)NC[C@H](O)c1ccccc1	-0.352 (inactive)
CCOC(=O)C[C@H]1[C@H](OC(=O)c2ccc(C(=O)c3ccccc3)cc2)[C@@H](NC(=O)c2ccccc2)c2cc(OCCCO)ccc2N1C(=O)c1ccc2ccccc2n1	0.487 (inactive)
O=C(c1ccccc1)N1C(=O)[C@@]2(Cc3ccccc31)N=C(c1ccc(OCCCO)cc1)O[C@H]2c1ccccc1	-0.663 (inactive)
Cc1ccc(N2C(=O)c3ccccc3[C@@H](C(=O)NC3CC3)[C@@H]2c2ccc(CO)cc2)nc1	0.942 (inactive)
[N-]=[N+]=Nc1ccccc1[C@@H]1OC(c2ccc(OCCCO)cc2)=N[C@]1(CCS(=O)(=O)c1ccccc1)C(N)=O	-0.752 (inactive)
COC(=O)C(CC#Cc1ccc2c(c1)[C@]1(C(=O)N2)[C@H](C(=O)Nc2nc3ccccc3s2)[C@H]2C(=O)O[C@H](c3ccccc3)[C@H](c3ccccc3)N2[C@@H]1c1ccccc1OCCO)C(=O)OC	1.44 (inactive)
CCOC(=O)C[C@H]1[C@H](OC(=O)c2ccc(C(=O)c3ccccc3)cc2)[C@@H](NC(=O)CC(C)C)c2cc(OCCCO)ccc2N1C(=O)c1ccc2ccccc2n1	-0.202 (inactive)
